Values joined by “and” are separate entries in the source; they are usually repeats but may differ in a detail not shown here. Equal values may be shown once. Unmarked numbers belong to inactive results. Records with an inconclusive call do not appear. Where a call stands in place of a potency, no number is given. Active and inactive are the calls of the source. Unless noted, the call rests on the fitted dose curve.
Key:
[1] = target: Androgen receptor (Homo sapiens) (UniProt P10275); test: qHTS assay for small molecule agonists of androgen receptor signaling (AID 588515; active means well fitted curve in the direction sought with a large enough effect in the signal ratio, with a control signal flat; the % refers to the signal ratio); conditions: AR-UAS-bla HEK293, beta-lactamase ratio, agonist 16 h; active compounds read high
In short: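 EC50 and efficacy came from Hill fits of titrations (up to 92 uM) normalized to 30 nM R1881 as 100% and DMSO as 0%. Compound exposure was 16 h at 37 C on AR-UAS-bla HEK293 cells, with a 405/460/530 nm CCF4 fluorescence read.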

[2] = target: Androgen receptor (Homo sapiens) (UniProt P10275); test: qHTS assay for small molecule antagonists of androgen receptor signaling (AID 588516; active means well fitted curve in the direction sought with a large enough effect in the signal ratio, with a control signal flat, not every such curve was filed as active; the % refers to the signal ratio); conditions: AR-UAS-bla HEK293, beta-lactamase ratio, antagonist mode, 16 h; series mostly up to 76.8 µM
In short: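 HEK293 AR-UAS-bla cells, 10% dialyzed FBS medium; cpd titration + R1881 10 nM final, 16 h 37 C; CCF4 2 h RT; FRET ratio; IC50/efficacy via Hill fit.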

[3] = target: Bile acid receptor (Homo sapiens) (UniProt Q96RI1); test: qHTS assay for small molecule antagonists of farnesoid X receptor signaling (AID 588526); conditions: HEK293T FXR-UAS-bla, beta-lactamase ratio, antagonist mode; series mostly up to 76.7 µM
In short: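 Beta-lactamase reporter antagonist mode: HEK293T FXR-UAS-bla cells, titrated compound, CDCA stimulation, 16 h 37 C, CCF4 dye 2 h RT. Data normalized to CDCA 50 uM and DMSO; Hill-fit IC50.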

[4] = target: Glucocorticoid receptor (Homo sapiens) (UniProt P04150); test: qHTS assay for small molecule antagonists of glucocorticoid receptor signaling (AID 588533; active means well fitted inhibition curve with a large enough effect in the signal ratio, with a control signal flat, not every such curve was filed as active; the % refers to the signal ratio;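 further: cells stimulated with 2 nM dexamethasone as agonist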); conditions: HeLa MMTV-bla, GRE beta-lactamase ratio, antagonist mode, 18 h; series mostly up to 76.8 µM
In short: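 Antagonist-mode qHTS: compound titrations added to GRE-bla HeLa cells, then dexamethasone 2 nM final; 18 h, 37 C. CCF4 FRET fluorescence normalized to dexamethasone and DMSO; IC50 from Hill fit.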

[5] = target: Peroxisome proliferator-activated receptor delta (Homo sapiens) (UniProt Q03181); test: qHTS assay for small molecule antagonists of peroxisome proliferator-activated receptor delta signaling (AID 588535; active means well fitted inhibition curve with a large enough effect in the signal ratio, with a control signal flat, not every such curve was filed as active; the % refers to the signal ratio); conditions: HEK293T PPARd-UAS-bla, beta-lactamase FRET ratio, 18 h; series mostly up to 76.7 µM
In short: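 HEK293T PPAR-delta-UAS-bla cells, 4000/well, 2% charcoal/dextran FBS; 5 h 37 C; cpd titration; 18 h 37 C; CCF4 2 h RT; FI 460/530 nm; Hill fit → IC50, efficacy.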

[6] = target: Thyroid hormone receptor beta (Homo sapiens) (UniProt P10828); test: qHTS assay for small molecule antagonists of thyroid hormone receptor beta signaling (AID 588547; active means well fitted inhibition curve with a large enough effect in the signal ratio, with a control signal flat, not every such curve was filed as active; the % refers to the signal ratio;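 further: cells stimulated with 0.4 nM T3 agonist during compound exposure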); conditions: TR-UAS-bla HEK293, beta-lactamase ratio, antagonist mode, 18 h
In short: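 Inhibition of T3-driven (0.4nM final) beta-lactamase reporter activity was measured over 0.59 nM to 92 uM compound after 18 h at 37 C. The cells were GripTite HEK293 TR-UAS-bla in charcoal/dextran-stripped serum, with CCF4 ratio read-out and IC50 from Hill fits.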

[7] = qHTS assay for small molecule agonists of the antioxidant response element (ARE) signaling pathway (AID 651741; active means well fitted activation curve with a large enough effect in the signal ratio; the % refers to the signal ratio; further: potency means the concentration at half of the fitted maximal effect); conditions: HepG2 ARE-bla reporter, beta-lactamase FRET ratio, 16 h; series mostly up to 96 µM
In short: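 Quantitative HTS in HepG2 cells stably expressing an ARE-beta-lactamase reporter; 16 h compound exposure at 37 C, followed by 2 h room-temperature incubation with LiveBLAzer B/G FRET substrate and fluorescence measurement.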

[8] = qHTS assay for small molecule activators of the nuclear factor-kappa B (NF-kB) signaling pathway (AID 651749; active means well fitted activation curve with a large enough effect in the signal ratio; the % refers to the signal ratio); conditions: NF-kB-bla ME-180 cells, beta-lactamase FRET ratio, 16 h; activation: active compounds read high
In short: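 Readout: beta-lactamase reporter driven by an NF-kB response element, detected fluorescently as loss of FRET. Cells were the ME-180 line, treated 16 hr at 37C with pin-transferred compound.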

[9] = qHTS assay for small molecule activators of the human pregnane X receptor (PXR) signaling pathway (AID 720659; call rule not given here); conditions: DPX-2 HepG2 CYP3A4-luciferase, 24 h; series mostly up to 92.3 µM
[10] = target: Estrogen receptor (Homo sapiens) (UniProt P03372); test: qHTS assay for small molecule agonists of estrogen receptor alpha signaling (AID 588514); conditions: ER-alpha-UAS-bla HEK293, beta-lactamase ratio, 18 h; series mostly up to 76.8 µM; further: nearly all actives have a fitted effect of over 70% in size
In short: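 Cells were plated at 5000/well, incubated 4 hrs at 37 C, dosed with compound titration series, incubated 18 hrs at 37 C, loaded with CCF4 dye for 2 hrs at RT, then fluorescence was read.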

[11] = target: Bile acid receptor (Homo sapiens) (UniProt Q96RI1); test: qHTS assay for small molecule agonists of farnesoid X receptor signaling (AID 588527); conditions: HEK293T FXR-UAS-bla, beta-lactamase ratio, 16 h; activation: active compounds read high
In short: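 FXR-UAS-bla HEK293T cells (10% dialyzed FBS) preincubated 5-7 h at 37 C, then compounds at up to 92 uM for 16 h at 37 C. CCF4 beta-lactamase read-out after 2 h RT. Normalized to chenodeoxycholic acid (100 uM) and DMSO; Hill fit gave EC50 and efficacy.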

[12] = target: Glucocorticoid receptor (Homo sapiens) (UniProt P04150); test: qHTS assay for small molecule agonists of glucocorticoid receptor signaling (AID 588532; active means well fitted curve in the direction sought with a large enough effect in the signal ratio, with a control signal flat; the % refers to the signal ratio); conditions: HeLa MMTV-bla, beta-lactamase ratio, agonist, 18 h; activation: active compounds read high, percent of dexamethasone control, DMSO zero
In short: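 Using MMTV-bla HeLa cells in medium with 1% stripped FBS and 25 mM HEPES, compounds were titrated and incubated overnight-length (18 h). Beta-lactamase cleavage of CCF4 was quantified by dual-emission fluorescence.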

Chain of Estrogen receptor (Homo sapiens) (P03372 whole entry, looked up): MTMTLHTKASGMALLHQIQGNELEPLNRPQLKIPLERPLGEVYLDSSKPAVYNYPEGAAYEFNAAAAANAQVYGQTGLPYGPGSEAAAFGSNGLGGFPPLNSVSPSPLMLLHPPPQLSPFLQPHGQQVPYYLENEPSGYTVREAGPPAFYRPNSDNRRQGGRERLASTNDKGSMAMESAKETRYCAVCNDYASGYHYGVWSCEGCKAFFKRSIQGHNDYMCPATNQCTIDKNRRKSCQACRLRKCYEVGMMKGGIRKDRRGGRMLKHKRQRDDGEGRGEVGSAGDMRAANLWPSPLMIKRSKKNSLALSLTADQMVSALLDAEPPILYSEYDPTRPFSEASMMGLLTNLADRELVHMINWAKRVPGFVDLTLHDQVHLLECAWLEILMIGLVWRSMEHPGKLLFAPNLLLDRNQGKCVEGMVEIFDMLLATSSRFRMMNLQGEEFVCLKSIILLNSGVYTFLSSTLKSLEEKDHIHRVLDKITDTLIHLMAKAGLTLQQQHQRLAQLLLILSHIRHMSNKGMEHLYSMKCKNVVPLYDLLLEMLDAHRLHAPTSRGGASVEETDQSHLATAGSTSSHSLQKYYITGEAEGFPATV
Chain of Peroxisome proliferator-activated receptor delta (Homo sapiens) (Q03181 whole entry, looked up): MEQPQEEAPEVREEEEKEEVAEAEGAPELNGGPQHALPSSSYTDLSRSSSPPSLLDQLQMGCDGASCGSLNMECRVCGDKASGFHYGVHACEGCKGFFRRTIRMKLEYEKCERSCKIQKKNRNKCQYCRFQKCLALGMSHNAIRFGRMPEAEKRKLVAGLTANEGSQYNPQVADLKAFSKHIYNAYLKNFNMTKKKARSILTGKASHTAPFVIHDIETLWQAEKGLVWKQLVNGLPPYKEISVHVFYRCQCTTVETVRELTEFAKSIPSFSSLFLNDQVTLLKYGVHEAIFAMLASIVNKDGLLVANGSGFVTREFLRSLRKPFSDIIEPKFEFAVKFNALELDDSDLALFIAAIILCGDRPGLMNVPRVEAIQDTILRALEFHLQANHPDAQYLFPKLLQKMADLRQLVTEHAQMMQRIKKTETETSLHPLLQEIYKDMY
Chain of Androgen receptor (Homo sapiens) (P10275 whole entry, looked up): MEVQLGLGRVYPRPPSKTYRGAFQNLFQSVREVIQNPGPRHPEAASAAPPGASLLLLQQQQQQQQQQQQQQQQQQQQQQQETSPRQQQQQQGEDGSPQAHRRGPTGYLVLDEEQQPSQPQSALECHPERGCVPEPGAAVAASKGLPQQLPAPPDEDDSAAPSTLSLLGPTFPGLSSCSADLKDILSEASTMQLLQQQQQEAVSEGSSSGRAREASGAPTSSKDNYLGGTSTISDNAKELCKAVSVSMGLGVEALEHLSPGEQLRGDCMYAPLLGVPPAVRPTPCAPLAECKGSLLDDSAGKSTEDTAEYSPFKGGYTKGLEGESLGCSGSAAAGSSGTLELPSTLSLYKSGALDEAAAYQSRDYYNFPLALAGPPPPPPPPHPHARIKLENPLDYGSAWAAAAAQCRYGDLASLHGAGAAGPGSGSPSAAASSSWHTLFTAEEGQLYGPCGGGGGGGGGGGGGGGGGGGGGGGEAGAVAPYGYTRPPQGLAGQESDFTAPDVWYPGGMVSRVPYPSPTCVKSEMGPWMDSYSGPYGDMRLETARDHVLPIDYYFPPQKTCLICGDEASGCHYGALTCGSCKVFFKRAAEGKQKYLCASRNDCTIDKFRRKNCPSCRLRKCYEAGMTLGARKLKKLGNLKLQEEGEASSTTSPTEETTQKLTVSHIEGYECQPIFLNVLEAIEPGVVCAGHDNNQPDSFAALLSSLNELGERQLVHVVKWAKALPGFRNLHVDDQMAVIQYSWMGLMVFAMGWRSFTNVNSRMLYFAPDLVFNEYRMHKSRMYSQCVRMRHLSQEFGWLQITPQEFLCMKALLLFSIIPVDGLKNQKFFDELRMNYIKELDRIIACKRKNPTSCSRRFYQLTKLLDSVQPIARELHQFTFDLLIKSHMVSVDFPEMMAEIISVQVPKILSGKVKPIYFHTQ
Chain of Bile acid receptor (Homo sapiens) (Q96RI1 whole entry, looked up): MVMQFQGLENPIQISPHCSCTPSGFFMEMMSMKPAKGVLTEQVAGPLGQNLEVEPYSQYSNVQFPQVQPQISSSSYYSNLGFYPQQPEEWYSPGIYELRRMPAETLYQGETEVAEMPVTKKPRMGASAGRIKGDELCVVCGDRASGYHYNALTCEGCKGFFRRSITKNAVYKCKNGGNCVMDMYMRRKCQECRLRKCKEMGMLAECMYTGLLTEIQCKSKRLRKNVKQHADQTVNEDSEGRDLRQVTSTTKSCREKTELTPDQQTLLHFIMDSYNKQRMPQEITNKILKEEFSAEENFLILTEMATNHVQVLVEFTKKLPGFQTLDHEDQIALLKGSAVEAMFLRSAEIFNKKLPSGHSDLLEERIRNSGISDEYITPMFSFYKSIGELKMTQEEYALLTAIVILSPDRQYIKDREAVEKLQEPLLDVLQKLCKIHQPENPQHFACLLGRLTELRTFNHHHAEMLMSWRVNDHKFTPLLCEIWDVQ
Chain of Thyroid hormone receptor beta (Homo sapiens) (P10828 whole entry, looked up): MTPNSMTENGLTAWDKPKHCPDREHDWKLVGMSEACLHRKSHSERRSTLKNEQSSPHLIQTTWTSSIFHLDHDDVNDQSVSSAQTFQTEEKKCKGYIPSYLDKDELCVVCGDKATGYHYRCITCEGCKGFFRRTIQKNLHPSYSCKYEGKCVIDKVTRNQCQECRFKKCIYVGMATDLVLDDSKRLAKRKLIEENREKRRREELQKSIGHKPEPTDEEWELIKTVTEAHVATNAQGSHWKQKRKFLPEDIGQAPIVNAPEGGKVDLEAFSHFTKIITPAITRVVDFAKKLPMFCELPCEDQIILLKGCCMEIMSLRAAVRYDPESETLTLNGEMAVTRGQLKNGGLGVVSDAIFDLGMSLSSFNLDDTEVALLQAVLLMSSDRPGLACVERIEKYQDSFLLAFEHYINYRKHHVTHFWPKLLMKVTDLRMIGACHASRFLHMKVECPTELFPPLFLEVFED
Chain of Glucocorticoid receptor (Homo sapiens) (P04150 whole entry, looked up): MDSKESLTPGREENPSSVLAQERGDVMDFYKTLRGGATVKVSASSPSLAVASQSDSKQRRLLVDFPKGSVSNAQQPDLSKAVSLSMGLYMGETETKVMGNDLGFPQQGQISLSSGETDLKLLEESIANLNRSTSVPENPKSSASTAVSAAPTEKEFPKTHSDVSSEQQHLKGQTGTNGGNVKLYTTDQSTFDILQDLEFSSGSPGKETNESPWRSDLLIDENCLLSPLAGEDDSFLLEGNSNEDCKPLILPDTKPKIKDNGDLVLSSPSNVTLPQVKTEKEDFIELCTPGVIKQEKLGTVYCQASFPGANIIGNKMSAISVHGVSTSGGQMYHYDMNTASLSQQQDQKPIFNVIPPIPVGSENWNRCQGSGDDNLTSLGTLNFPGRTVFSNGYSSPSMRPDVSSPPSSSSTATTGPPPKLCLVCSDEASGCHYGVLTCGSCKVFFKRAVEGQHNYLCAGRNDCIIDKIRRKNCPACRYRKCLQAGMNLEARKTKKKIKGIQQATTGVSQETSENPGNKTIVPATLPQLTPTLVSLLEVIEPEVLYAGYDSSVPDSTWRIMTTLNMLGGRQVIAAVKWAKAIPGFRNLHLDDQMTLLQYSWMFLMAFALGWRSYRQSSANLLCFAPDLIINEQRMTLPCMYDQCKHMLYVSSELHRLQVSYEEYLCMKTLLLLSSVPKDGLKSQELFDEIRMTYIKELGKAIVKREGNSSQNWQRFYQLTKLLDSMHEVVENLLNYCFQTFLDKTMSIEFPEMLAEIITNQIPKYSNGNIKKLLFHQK

SMILES | activation [1] [%] | Potency [2] | Potency [3] | Potency [4] | Potency [5] | activity change % (negative = inhibition) [6] | Potency [7] | activation [8] | outcome [9] | Potency [10] | activation [11] [%] | activation [12]
O=C1NCCN1Cc1ccc(Cl)nc1 | 5.64 | inactive | inactive | inactive | inactive | 2.45% | inactive | -1.02% | inactive |  |  | 
CC1(C)Cc2cccc(O)c2O1 |  |  |  |  |  | -2.82% | inactive |  | inactive | inactive |  | 
O=[As](O)(O)O | -0.986 | inactive | inactive | inactive |  | -13.2% |  | -0.92% | inactive |  | -0.515 | -5.56%
CCNP(=S)(OC)O/C(C)=C/C(=O)OC(C)C (centres undefined) |  |  |  | inactive |  |  |  | 0.112% |  | inactive |  | 
CCSC(C)CC1CC(=O)C(/C(CC)=N/OC/C=C/Cl)=C(O)C1 (centres undefined) | 3.31 |  | inactive |  | inactive | -26.3% |  | 0.614% |  |  | 0.0799 | -3.59%
Clc1ccc([C@@]2(Cn3cncn3)C[C@@H](Br)CO2)c(Cl)c1 |  |  | inactive |  | inactive | 11.5% |  | -2.08% |  |  | 3.84 | -12.1%
CC(C)CCCCCCOC(=O)c1ccccc1C(=O)OCCCCCCC(C)C | 13.4 | inactive | inactive | inactive | inactive | -2.48% | inactive | 2.38% | inactive | inactive | 0.284 | 9.1%
COP(=O)(OC)SCn1c(=O)oc2cc(Cl)cnc21 | 7.35 | inactive |  | inactive |  |  | 27.3 µM (active) | -1.51% | inactive | inactive |  | 
CC1=C(C(=O)Nc2ccccc2)SCCO1 | -8.15 | inactive | inactive | inactive |  | 3.71% | inactive |  |  | inactive | -5.36 | -5.7%
CC1(C)CC/C(=C\c2ccc(Cl)cc2)C1(O)Cn1cncn1 (centres undefined) | -0.862 | inactive |  | inactive |  | -0.512% |  |  |  | inactive |  | -0.523%
Clc1ccc([C@@]2(Cn3cncn3)C[C@H](Br)CO2)c(Cl)c1 |  |  |  | inactive |  | 2.29% | inactive |  |  |  | -2.3 | 2.56%
CCOP(=O)(OCC)Oc1ccc2c(C)c(Cl)c(=O)oc2c1 | -0.972 | inactive |  | inactive | inactive | -0.271% |  | 0.977% |  | inactive | 2.16 | 
CSC(=O)c1c(C(F)F)nc(C(F)(F)F)c(C(=O)SC)c1CC(C)C |  |  |  |  |  | -31.5% |  |  |  |  |  | -2.18%
CCOP(=S)(OCC)Oc1nc(Cl)n(C(C)C)n1 |  |  |  |  |  |  |  |  |  |  |  | 12.9%
COc1cc(OC)nc(NC(=O)NS(=O)(=O)c2ncccc2C(F)(F)F)n1 | 3.3 | inactive | inactive | inactive | inactive |  |  | -0.0953% | inactive | inactive | -0.618 | -18.1%
COC(=O)NS(=O)(=O)c1ccc(N)cc1 |  |  |  | inactive |  | -3.22% and 3.54% |  | -0.373% and -0.594% | inactive |  |  | -1.43% and 1.04%
Nc1cnn(-c2ccccc2)c(=O)c1Cl |  |  |  | inactive | inactive | -13.7% |  | -0.283% | inactive |  |  | 
CCOP(N)(=O)Oc1ccc(SC)c(C)c1 (centres undefined) | -2.98 | inactive | inactive | inactive | inactive | -15.7% | inactive | 0.0027% |  | inactive | 3.26 | -9.53%
CS/C(C)=N/OC(=O)N(C)SN(C)C(=O)O/N=C(\C)SC | -1.29 | inactive | inactive | inactive | inactive | -7.26% | inactive | -0.513% | inactive | inactive | 3.69 | 
CCC/C(=N\OCC)C1=C(O)CC(CC(C)SCC)CC1=O (centres undefined) |  |  |  | inactive | inactive |  | inactive | 0.879% | inactive |  |  | -6.86%
O=[N+]([O-])Nc1nccn1Cc1ccc(Cl)nc1 | 20.9 | inactive |  | inactive | inactive | -3.59% |  |  | inactive | inactive |  | 0.289%
